Here are results for 1 compound from the GenesisPotency data set.

The campaign covered roughly 370,000 compounds. About 1,100 (0.3%) were called active. About 1% were inconclusive and are not listed. Calls come from the whole dose curve; as a rule, active = well fitted activation curve with a large enough effect; inconclusive = small, poorly fitted or top-dose-only effect; inactive = flat fitted curve, though single readings scatter. Shown is part of a subset that was picked to be rich in actives.

For this test, the target named is T1, Relaxin receptor 1, Homo sapiens (UniProt Q9HBX9).
T1 sequence (whole entry): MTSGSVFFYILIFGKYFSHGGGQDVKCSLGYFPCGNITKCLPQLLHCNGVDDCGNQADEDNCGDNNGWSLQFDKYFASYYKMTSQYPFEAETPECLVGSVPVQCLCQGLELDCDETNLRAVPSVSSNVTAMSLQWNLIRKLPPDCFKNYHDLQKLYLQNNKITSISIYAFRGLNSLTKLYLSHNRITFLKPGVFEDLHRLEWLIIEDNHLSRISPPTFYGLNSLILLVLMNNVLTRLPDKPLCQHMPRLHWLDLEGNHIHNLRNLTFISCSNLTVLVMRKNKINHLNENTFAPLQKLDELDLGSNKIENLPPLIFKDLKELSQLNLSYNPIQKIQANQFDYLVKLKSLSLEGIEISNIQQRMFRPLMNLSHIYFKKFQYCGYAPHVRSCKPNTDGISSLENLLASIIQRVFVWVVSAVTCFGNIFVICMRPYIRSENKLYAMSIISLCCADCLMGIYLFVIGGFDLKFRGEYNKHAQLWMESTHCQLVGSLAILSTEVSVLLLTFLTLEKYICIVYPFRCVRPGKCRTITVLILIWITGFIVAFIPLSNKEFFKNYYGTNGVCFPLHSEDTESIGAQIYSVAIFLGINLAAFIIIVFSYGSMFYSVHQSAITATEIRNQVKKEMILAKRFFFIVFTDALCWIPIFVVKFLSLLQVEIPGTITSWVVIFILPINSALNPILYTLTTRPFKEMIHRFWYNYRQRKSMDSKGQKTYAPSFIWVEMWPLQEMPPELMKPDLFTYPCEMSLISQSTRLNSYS
Nature of the test: qHTS Assay for Agonists of the Relaxin Receptor RXFP1. Background: In qHTS, concentration-response curves come from the screen itself.
For the compound `CCCC[N+](CCCC)(CCCC)CCCC.Nc1ncnc2c1ncn2[C@@H]1O[C@H](COS(=O)(=O)[O-])[C@@H](O)[C@H]1O`, the call was active.
